About 7,900 targets were measured; listed, in parts, are those with a hit and a random draw of the rest. About 0.6% of all pairs of compound and target were hits.
target: AAK1 (UniProt A0A096LP25); assay: log2 fold change, soluble protein after heating vs DMSO (PISA); higher = thermal stabilisation; K562 cells, 10 uM, 30 min; active = over 0.2 and 3.5 SD of the protein, either way, in both replicates (recomputed)
Method in brief: (§1)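 Soluble protein was defined as the supernatant after 21,000xg for 90 min. It came from K562 cells at 2×10^6 cells/mL given 10 μM compound for 30 min, heated in aliquots for 3 min across 48°C-58°C, pooled, and extracted in PBS with 0.5% NP-40 at 4°C, and was quantified by TMTpro 16plex LC-MS/MS with equalised channel sums. Thermal stability against control samples, from duplicates, is reported as log2 fold change.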

log2 fold change, inactive:
CS(=O)(=O)N1CCN(Cc2cc3nc(-c4cccc5[nH]ncc45)nc(N4CCOCC4)c3s2)CC1 [pictilisib] 0.16
O=C(CCCCCCNC(=O)c1cnc(N(c2ccccc2)c2ccccc2Cl)nc1)NO [citarinostat] -0.014
COc1cc(Nc2ncc3c(n2)-c2ccc(Cl)cc2C(c2c(F)cccc2OC)=NC3)ccc1C(=O)O [alisertib] 0.002
Cc1ccc(-n2nc(C(C)(C)C)cc2NC(=O)Nc2ccc(OCCN3CCOCC3)c3ccccc23)cc1 [doramapimod] -0.013
O=C(Nc1cccc(Nc2ncc(Br)c(NCCc3cnc[nH]3)n2)c1)N1CCCC1 0.255
O=C(O)c1ccc2c(c1)nc(Nc1cccc(Cl)c1)c1ccncc12 [silmitasertib] -0.072
C[C@@H](Oc1cc(-c2cnn(C3CCNCC3)c2)cnc1N)c1c(Cl)ccc(F)c1Cl [crizotinib] 0.124
COC(=O)[C@H](CCSC)NC(=O)c1ccc(NC[C@@H](N)CS)cc1-c1ccccc1 0.023
CC(C)c1cnn2c(NCc3ccccc3)cc(NCCCCCCN)nc12 -0.145
CN1CC[C@H](c2c(O)cc(O)c3c(=O)cc(-c4ccccc4Cl)oc23)[C@H](O)C1 [alvocidib] -0.009
CN1CCN(c2nc(C3=C(c4c[nH]c5ccccc45)C(=O)NC3=O)c3ccccc3n2)CC1 [sotrastaurin] -0.005
CN1CCc2c(c3ccccc3n2Cc2ccc(C(=O)NO)cc2)C1 [Tubastatin A] -0.05
CCCCN(Cc1ccc(C(=O)NO)cc1)C(=O)Nc1ccccc1 [Nexturastat A] 0.068
Cc1cc(Nc2cc(N3CCN(C)CC3)nc(Sc3ccc(NC(=O)C4CC4)cc3)n2)n[nH]1 [tozasertib] 0.152
Cc1cc(Nc2cc(CN3CCOCC3)c3nc(C)c(Cc4ccc(Cl)cc4F)n3n2)n[nH]1 [gandotinib] 0.103
CC[C@@H]1C(=O)N(C)c2cnc(Nc3ccc(C(=O)NC4CCN(C)CC4)cc3OC)nc2N1C1CCCC1 -0.086
CC(=O)c1cnc2ccc(-c3cc(Cl)c(O)c(Cl)c3)nc2c1N[C@H]1CC[C@H](CN(C)C)CC1 0.319
Cc1ccc(NC(=O)c2cccc(N(C)C)c2)cc1NC(=O)c1ccc(O)cc1 -0.011
CN(CCOc1ccc(C[C@@H]2SC(=O)NC2=O)cc1)c1ccccn1 (racemic) [rosiglitazone] 0.107
C#Cc1cccc(Nc2ncnc3cc(OCCOC)c(OCCOC)cc23)c1 [erlotinib] 0.043
COc1cc(C(=O)O)ccc1NC(=O)[C@@H]1N[C@@H](CC(C)(C)C)[C@](C#N)(c2ccc(Cl)cc2F)[C@H]1c1cccc(Cl)c1F [idasanutlin] -0.077
CCCS(=O)(=O)Nc1ccc(F)c(C(=O)c2c[nH]c3ncc(-c4ccc(Cl)cc4)cc23)c1F [vemurafenib] -0.016
CC(C)(O)CC(=O)NCCn1ccc2ncnc(Nc3ccc(Oc4cccc(C(F)(F)F)c4)c(Cl)c3)c21 -0.034
CCn1cc(-c2ccnc3[nH]c(-c4cccc(CN(C)C)c4)cc23)c(-c2ccc(NC(=O)N(C)C)cc2)n1 -0.031
CN(C)CC(=O)Nc1ccc2[nH]c(=O)c3ccccc3c2c1 0.037
Cc1cc(SCc2sc(-c3ccc(C(F)(F)F)cc3)nc2C)ccc1OCC(=O)O -0.048
CN1CCC(CNc2ccc3ncc(-c4cccc(OC(F)(F)F)c4)n3n2)CC1 0.332
NC(=O)c1ccc2nc(-c3ccc(Oc4ccc(Cl)cc4)cc3)[nH]c2c1 0.02
CC(C)(C)Cn1c(N)nc2ccc(-c3[nH]c(C(C)(C)C)nc3-c3ccc(F)cc3)nc21 [ralimetinib] -0.01
CC[C@H](C)n1cc(C)c2c(C(=O)NCc3c(C)cc(C)[nH]c3=O)cc(-c3ccc(N4CCNCC4)nc3)cc21 -0.005

target: AAK1 (UniProt Q2M2I8); assay: as above
Sequence (Q2M2I8 whole entry, looked up): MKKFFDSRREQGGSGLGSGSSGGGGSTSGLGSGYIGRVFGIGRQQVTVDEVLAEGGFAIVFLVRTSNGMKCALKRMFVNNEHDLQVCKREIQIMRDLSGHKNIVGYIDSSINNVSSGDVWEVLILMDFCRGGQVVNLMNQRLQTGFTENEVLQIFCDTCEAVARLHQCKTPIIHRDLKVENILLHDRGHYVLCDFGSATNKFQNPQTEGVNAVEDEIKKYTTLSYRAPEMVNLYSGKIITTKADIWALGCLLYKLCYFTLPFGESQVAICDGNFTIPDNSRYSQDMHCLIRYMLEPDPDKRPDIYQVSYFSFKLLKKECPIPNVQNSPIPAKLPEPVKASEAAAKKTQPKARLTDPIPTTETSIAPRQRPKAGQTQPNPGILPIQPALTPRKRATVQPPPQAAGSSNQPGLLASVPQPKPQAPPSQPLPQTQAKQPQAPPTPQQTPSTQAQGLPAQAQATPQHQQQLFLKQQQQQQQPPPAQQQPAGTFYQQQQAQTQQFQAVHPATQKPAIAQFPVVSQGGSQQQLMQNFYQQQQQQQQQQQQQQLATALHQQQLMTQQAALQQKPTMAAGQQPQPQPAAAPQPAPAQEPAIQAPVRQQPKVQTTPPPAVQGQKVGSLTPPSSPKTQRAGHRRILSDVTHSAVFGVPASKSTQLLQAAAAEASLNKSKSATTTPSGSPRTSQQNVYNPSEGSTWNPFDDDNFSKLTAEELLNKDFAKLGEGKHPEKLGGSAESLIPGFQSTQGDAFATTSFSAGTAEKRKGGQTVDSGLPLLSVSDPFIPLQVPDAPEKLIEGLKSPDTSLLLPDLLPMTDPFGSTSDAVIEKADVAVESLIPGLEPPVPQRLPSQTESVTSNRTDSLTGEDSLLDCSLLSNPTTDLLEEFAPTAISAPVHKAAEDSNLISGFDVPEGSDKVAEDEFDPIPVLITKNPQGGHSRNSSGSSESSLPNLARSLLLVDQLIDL
Method in brief: as §1

log2 fold change, inactive:
CS(=O)(=O)N1CCN(Cc2cc3nc(-c4cccc5[nH]ncc45)nc(N4CCOCC4)c3s2)CC1 [pictilisib] 0.087
O=C(CCCCCCNC(=O)c1cnc(N(c2ccccc2)c2ccccc2Cl)nc1)NO [citarinostat] -0.015
COc1cc(Nc2ncc3c(n2)-c2ccc(Cl)cc2C(c2c(F)cccc2OC)=NC3)ccc1C(=O)O [alisertib] 0.576
Cc1ccc(-n2nc(C(C)(C)C)cc2NC(=O)Nc2ccc(OCCN3CCOCC3)c3ccccc23)cc1 [doramapimod] -0.095
O=C(Nc1cccc(Nc2ncc(Br)c(NCCc3cnc[nH]3)n2)c1)N1CCCC1 0.265
O=C(O)c1ccc2c(c1)nc(Nc1cccc(Cl)c1)c1ccncc12 [silmitasertib] 0.153
C[C@@H](Oc1cc(-c2cnn(C3CCNCC3)c2)cnc1N)c1c(Cl)ccc(F)c1Cl [crizotinib] 0.169
COC(=O)[C@H](CCSC)NC(=O)c1ccc(NC[C@@H](N)CS)cc1-c1ccccc1 -0.044
CC(C)c1cnn2c(NCc3ccccc3)cc(NCCCCCCN)nc12 -0.043
CN1CC[C@H](c2c(O)cc(O)c3c(=O)cc(-c4ccccc4Cl)oc23)[C@H](O)C1 [alvocidib] 0.025
CN1CCN(c2nc(C3=C(c4c[nH]c5ccccc45)C(=O)NC3=O)c3ccccc3n2)CC1 [sotrastaurin] -0.196
CN1CCc2c(c3ccccc3n2Cc2ccc(C(=O)NO)cc2)C1 [Tubastatin A] 0.003
CCCCN(Cc1ccc(C(=O)NO)cc1)C(=O)Nc1ccccc1 [Nexturastat A] -0.021
Cc1cc(Nc2cc(N3CCN(C)CC3)nc(Sc3ccc(NC(=O)C4CC4)cc3)n2)n[nH]1 [tozasertib] 0.211
Cc1cc(Nc2cc(CN3CCOCC3)c3nc(C)c(Cc4ccc(Cl)cc4F)n3n2)n[nH]1 [gandotinib] 0.091
CC[C@@H]1C(=O)N(C)c2cnc(Nc3ccc(C(=O)NC4CCN(C)CC4)cc3OC)nc2N1C1CCCC1 0.078
CC(=O)c1cnc2ccc(-c3cc(Cl)c(O)c(Cl)c3)nc2c1N[C@H]1CC[C@H](CN(C)C)CC1 0.366
Cc1ccc(NC(=O)c2cccc(N(C)C)c2)cc1NC(=O)c1ccc(O)cc1 0
CN(CCOc1ccc(C[C@@H]2SC(=O)NC2=O)cc1)c1ccccn1 (racemic) [rosiglitazone] 0.04
C#Cc1cccc(Nc2ncnc3cc(OCCOC)c(OCCOC)cc23)c1 [erlotinib] -0.028
COc1cc(C(=O)O)ccc1NC(=O)[C@@H]1N[C@@H](CC(C)(C)C)[C@](C#N)(c2ccc(Cl)cc2F)[C@H]1c1cccc(Cl)c1F [idasanutlin] -0.129
CCCS(=O)(=O)Nc1ccc(F)c(C(=O)c2c[nH]c3ncc(-c4ccc(Cl)cc4)cc23)c1F [vemurafenib] 0.147
CC(C)(O)CC(=O)NCCn1ccc2ncnc(Nc3ccc(Oc4cccc(C(F)(F)F)c4)c(Cl)c3)c21 0
CCn1cc(-c2ccnc3[nH]c(-c4cccc(CN(C)C)c4)cc23)c(-c2ccc(NC(=O)N(C)C)cc2)n1 -0.141
CN(C)CC(=O)Nc1ccc2[nH]c(=O)c3ccccc3c2c1 0.087
Cc1cc(SCc2sc(-c3ccc(C(F)(F)F)cc3)nc2C)ccc1OCC(=O)O 0.096
CN1CCC(CNc2ccc3ncc(-c4cccc(OC(F)(F)F)c4)n3n2)CC1 0.27
NC(=O)c1ccc2nc(-c3ccc(Oc4ccc(Cl)cc4)cc3)[nH]c2c1 0.005
CC(C)(C)Cn1c(N)nc2ccc(-c3[nH]c(C(C)(C)C)nc3-c3ccc(F)cc3)nc21 [ralimetinib] 0.04
CC[C@H](C)n1cc(C)c2c(C(=O)NCc3c(C)cc(C)[nH]c3=O)cc(-c3ccc(N4CCNCC4)nc3)cc21 -0.013
